Assay results as given in PubChem BioAssay AID686979 (National Center for Advancing Translational Sciences (NCATS), 2013).
About 50,000 (12%) of roughly 420,000 compounds were called active. Roughly 26% stayed inconclusive and do not appear here. The entries come from a sample that favours actives as a whole. Values without a mark were called inactive. Calls come from the whole dose curve; as a rule, active = well fitted inhibition curve with a large enough effect; inconclusive = small, poorly fitted or top-dose-only effect; inactive = flat fitted curve, though single readings scatter.

test: qHTS for Inhibitors of human tyrosyl-DNA phosphodiesterase 1 (TDP1): qHTS in cells in presence of CPT; details: chicken DT40 Tdp1-/-;hTDP1 cells + 20 nM CPT, ATP luminescence, 48 h; series mostly up to 46.2 µM; activity change, negative = growth inhibition: at the top concentration; note: nearly all actives have a fitted effect of over 55% in size
In short: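 Chicken DT40 Tdp1-/- cells stably complemented with human TDP1 were seeded at 400 cells/well in medium containing 20 nM camptothecin, exposed to pin-transferred compounds, and grown at 37 °C for at least 48 hr. Viability was read as ATP luminescence.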
% is set by controls: 0 for no effect and ±100 for the full control effect; potency is the fitted concentration of half-maximal effect.

In order of rising “activity change, negative = growth inhibition” value:
1. Cc1ccc(C(=O)N/C(=C/c2ccco2)C(=O)NCCc2c[nH]c3ccccc23)cc1C  -41.2%
2. O=C1COc2ccc(S(=O)(=O)Nc3ccc(OC(F)(F)F)cc3)cc2N1  -29.6%
3. COc1ccccc1Nc1nnc(SC(C)C(=O)NC2CC2)s1 (stereo not given)  -28.6%
4. CCOc1ccccc1NC(=O)Cn1ncc2ccc([N+](=O)[O-])cc21  -25.4%
5. Cc1ccc(C)c(N2CCN(C(=O)Cn3ncn4cccc4c3=O)CC2)c1  -24.7%
6. CC(C)(C)NC(=O)NC(=O)CN1CCC(Cc2ccccc2)CC1  -23.6%
7. CC(CCc1ccccc1)NC(=O)c1ccc(Br)o1 (stereo not given)  -21.9%
8. N/C(Cc1ccc([N+](=O)[O-])cc1)=N\OC(=O)C1CCCCC1  -20.7%
9. Cc1ccc(S(=O)(=O)NCCC(=O)NC2CCN(Cc3ccccc3)CC2)cc1  -19.8%
10. Cc1ccnc(N2CCCC(C(=O)Nc3cc(F)ccc3C)C2)n1 (stereo not given)  -19.3%
11. COc1cc(C(=O)NCc2nnc(SCC(=O)c3ccc(Cl)cc3)o2)cc(OC)c1OC  -18.9%
12. C/C(=N\NC(=O)C1(C)CC1(Br)Br)c1ccc(C)cc1C (stereo not given)  -18.8%
13. CC(=O)Nc1ccc(S(=O)(=O)Oc2ccc(/C=N/N=C3/NC(=O)C(CC(=O)O)S3)cc2)cc1 (stereo not given)  -18.8%
14. CN(C(=O)CC1C(=O)NCCN1Cc1ccc(F)cc1Cl)C1CCCCC1 (stereo not given)  -15.5%
15. CCc1noc(C)c1C(=O)N1CCCC(N2CCN(c3ccc(F)cc3)CC2)C1 (stereo not given)  -15.5%
16. Cc1ccccc1OCC(=O)Nc1nc(C)c(C(=O)N(C)C)s1  -13.6%
17. O=c1[nH]c(=O)n(Cc2ccco2)c2c1C(C(F)(F)F)(C(F)(F)F)N=C(c1ccco1)N2  -13.4%
18. Clc1cccc[n+]1CCCC[n+]1ccccc1Cl  -12.7%
19. CC1CN(C(=O)CCC(=O)NCc2cccnc2)c2ccccc2O1 (stereo not given)  -11.9%
20. O=C(COC(=O)c1cccc(Cl)c1)Nc1ccc2[nH]c(=O)[nH]c2c1  -11.5%
21. CN(C)Cc1c(O)ccc2c(=O)c(-c3ccccc3Cl)coc12  -11.2%
22. O=c1c(-c2ccccc2)coc2c(CN3CCOCC3)c(O)ccc12  -10.7%
23. COc1ccc(CCNC(=O)c2cc(-c3ccc4c(c3)OCO4)on2)cc1OC  -10.1%
24. Cc1cccc(NC(=O)c2cccc(C(F)(F)F)c2)c1  -9.45%
25. COC(=O)c1c(C)cc(O)c(C)c1O  -9.14%
26. COc1ccc(NC(=S)N2CCCC(CO)C2)c(OC)c1 (stereo not given)  -6.69%
27. COc1cc(/C=N/O)cc(Br)c1OCc1cccc(Cl)c1  -6.06%
28. COc1cc(C=O)c(Br)cc1OCC(=O)NCc1ccccc1  -6%
29. CN(CC(=O)Nc1cccc(F)c1)C(=O)CC1CCCC1  -4.08%
30. CC1=C(c2ccc(F)cc2)S(=O)(=O)N=C1N1CCC(C(=O)NCCc2ccccc2C)CC1  -2.27%
31. Cc1ccc(NC(=O)C(CC(=O)O)C2CCCO2)c(C)c1 (stereo not given)  -2.25%
32. COc1ccc(C#Cc2c(-c3ccc(OC)cc3)oc3ccc(-c4ccc5c(c4)OCO5)cc23)cc1  -1.98%
33. COc1ccc(OC)c(S(=O)(=O)Nc2c(C)nn(C)c2C)c1  -1.71%
34. CCOC(=O)CSc1nnc(CNc2ccc(F)cc2)o1  -0.543%
35. COc1ccccc1C1C(C(N)=O)=C(C)Nc2nc(CCCO)nn21 (stereo not given)  -0.304%
36. O=C(COC(=O)/C=C/c1cccc(Cl)c1)NCCc1ccccc1  0.178%
37. Nc1ncc(S(=O)(=O)Nc2ccc(OC(F)(F)F)cc2)cn1  1.29%
38. COc1cc2c(cc1OC)CC(=O)N(CCCN(C)C[C@H]1Cc3cc(OC)c(OC)cc31)CC2  1.31%
39. CCOc1ccc(OCC(=O)Nc2c3c(nn2C(C)(C)C)CS(=O)(=O)C3)cc1  1.51%
40. COc1ccc(CNC(=O)C(=O)NCC2OCCN2C(=O)c2ccc(OC)cc2)cc1 (stereo not given)  3.1%
41. CN(Cc1ccccc1)C(=O)COC(=O)/C=C/c1ccc2c(c1)OCO2  4.78%
42. O=C(CNC(=O)c1ccc(Br)o1)Nc1ccccc1  6.19%
43. O=S(=O)(c1ccc(Cl)s1)N1CCC2(CC1)OCCO2  7.46%
44. Cc1nn(Cc2ccccc2)c(C)c1NS(=O)(=O)c1ccccc1  8.74%
45. CNC(=O)c1ccc(NC(=O)c2cccc(C(F)(F)F)c2)cc1  11.5%
46. O=C(CC1Oc2ccccc2NC1=O)NCCCN1CCN(Cc2ccccc2)CC1 (stereo not given)  12%
47. CC(=O)NC1CCN(CC(=O)Nc2nccs2)CC1  13.2%
48. CC(C)=C(NC(=O)c1ccco1)C(=O)NCCc1nc2ccccc2[nH]1  14%
49. CC(C)(C)c1nnc(N/N=C/c2ccc(O)cc2)n(N)c1=O  17.2%
50. O=C(c1c(F)cccc1F)N1CCN(c2ncc(Br)cn2)CC1  20.1%

With CC(C)Oc1ccc(/C=C(\NC(=O)/C=C/c2ccco2)C(=O)NCCc2nc3ccccc3[nH]2)cc1 the Potency was 18.4 µM (active).
For Cc1ccccc1C1=NC(C(F)(F)F)(C(F)(F)F)c2c(n(-c3ccc(F)cc3)c(=O)[nH]c2=O)N1, the Potency was 18.4 µM (active).
With CC(C)CN(Cc1c(O)ccc2c(=O)c(-c3ccccc3)coc12)CC(C)C the Potency was 5.17 µM (active).
With Cc1ccc(Cl)cc1N(C)C(=O)C1CCCN(c2ncnc3onc(-c4ccc(F)cc4)c23)C1 (stereo not given) the Potency was 7.31 µM (active).
For CCc1ccccc1N(C)C(=O)C1CCCN(c2ncnc3onc(-c4ccc(F)cc4)c23)C1 (stereo not given), the Potency was 13 µM (active).
In the case of O=C(Nc1ccc(-c2csc(Nc3cccc(C(F)(F)F)c3)n2)cc1)c1cccc(C(F)(F)F)c1, the Potency is reported as 9.2 µM (active).
For Cc1nn(C)c(C)c1NS(=O)(=O)c1ccc(OC(F)(F)F)cc1, the Potency was 23.1 µM (active).
With O=S(=O)(Nc1ccc(O)c2ccccc12)c1ccc(OC(F)(F)F)cc1 the Potency was 13 µM (active).
In the case of CC1CN(C(=O)CCC(=O)NCCCN2CCC(Cc3ccccc3)CC2)c2cc(Cl)ccc2O1 (stereo not given), the Potency is reported as 20.6 µM (active).
With CC1CN(C(=O)CCC(=O)NC2CCN(Cc3ccccc3)CC2)c2ccccc2O1 (stereo not given) the Potency was 23.1 µM (active).
For CC(CNC(=O)c1ccc(Br)o1)NC(=O)c1ccc(Br)o1 (stereo not given), the Potency was 8.2 µM (active).
In the case of COc1cc(C(=O)NCc2ccncc2)cc(Br)c1OCc1ccccc1, the Potency is reported as 18.4 µM (active).
In the case of COc1cc2c(-c3ccc4c(c3)OCO4)c(-c3ccsc3)oc(=O)c2cc1OC, the Potency is reported as 16.4 µM (active).
With Brc1cccc[n+]1Cc1cccc(C[n+]2ccccc2Br)c1 the Potency was 12.6 µM (active).
For CCC(=O)Nc1ccc(C(=O)CSc2nnc(CNc3ccc(Cl)cc3)o2)cc1OC, the Potency was 20.6 µM (active).
